Lassa entry inh = blocks Lassa virus binding to or entry into cells. Lassa virus pseudotype entry inhibition, cell reporter. Potency, µM (series often up to 37.9 µM), for inactives: top-dose activity change, negative = inhibition, actives largely listed as inhibitors. 300,000 compounds, 1.2% hits; calls by dose curve; tested in HEK293 cells; also: potency is read from the fitted curve at half-maximal effect; % is scaled to controls: 0 for no effect and ±100 for the full control effect; nearly all actives have a fitted effect of over 50% in size
Pf growth 48h = inhibits P. falciparum growth in the first generation, 48 h. P. falciparum luciferase growth in erythrocytes, 48 h. Potency, µM (series often up to 28.7 µM), for inactives: at the top dose activity change, negative = inhibition, usual class: inhibitors. 310,000 compounds, 5.9% hits. AID 504832; also: potency is read from the fitted curve at half-maximal effect; % is scaled to controls: 0 for no effect and ±100 for the full control effect
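Parasite viability was followed by luminescence of a genomically integrated firefly luciferase. Cultures held 0.1% parasitemia at 2% hematocrit (final), incubated under 5% CO2 at 37 C.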
Marburg entry inh = blocks Marburg virus binding to or entry into cells. Marburg virus pseudotyped entry inhibition, cell reporter. Potency, µM (titrated, usually from 37.8 µM), for the others: at the top dose activity change, negative = inhibition, usual class: inhibitors. 300,000 compounds, 1.8% hits; calls by dose curve; tested in HEK293 cells; also: potency is read from the fitted curve at half-maximal effect; % is scaled to controls: 0 for no effect and ±100 for the full control effect
Cycloheximide cs = counter-screen for Shiga toxin inhibitors: cycloheximide protein synthesis inhibition; cell reporter, cycloheximide protein synthesis inhibition counterscreen; max response, %; 300,000 compounds, 12% hits; in the data active = max response mostly above about 13%, no sharp cut-off; inactive = mostly below about 14%; also: read at 38.3 µM for the half of the compounds with a filed dose; 0% is about no effect
Pf growth 96h = P. falciparum growth inhibition at 96 hours; P. falciparum luciferase reporter growth, 96 h; Potency, µM (doses to about 28.7 µM), for inactives: at the highest dose activity change, negative = inhibition, actives largely listed as inhibitors; 320,000 compounds, 6.9% hits; AID 504834; also: potency is read from the fitted curve at half-maximal effect; % is scaled to controls: 0 for no effect and ±100 for the full control effect
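Two-generation exposure (96 h) targets delayed-death phenotype. Reporter parasites carrying integrated firefly luciferase, in red cells at 2% hematocrit and 0.05% parasitemia final, kept at 37 C, 5% CO2; luminescence loss indicates inhibition.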
Shiga toxin inh = Shiga toxin inhibition; Vero cells, Shiga toxin protein synthesis inhibition reporter; inhibition, % at 38.7 µM; 290,000 compounds, 9.2% hits; in the data active = inhibition mostly above about 28%, no sharp cut-off; inactive = mostly below about 43%; also: 0% is about no effect
* = called active by the depositor; ? = inconclusive; / = no result shown; + = active, no number; ! = not confirmed by another sample; [ ] = another dose, or the depositor's remark. The list is not random: actives were taken first. Their share in the collection is about 19%. Unless noted, calls follow the shape of the dose curve; as a rule, active = well fitted inhibition curve with a large enough effect; inconclusive = small, poorly fitted or top-dose-only effect, or another doubt; inactive = no such curve, though single readings can be large or run the other way.

SMILES	Lassa entry inh	Pf growth 48h	Marburg entry inh	Cycloheximide cs	Pf growth 96h	Shiga toxin inh
Cc1cccc(NC(=O)CSc2nc3ccc(NC(=O)c4cccs4)cc3s2)c1	1%[46.1 µM]	/	5%[46.1 µM]	/	/	/
CCCCN(Cc1ccco1)S(=O)(=O)c1ccc(-c2ccc(=O)[nH]n2)s1	?	-4%	-17%[46.1 µM]	-2	15µM*	3
FC(F)Oc1ccc(-c2csc(NNC3=NCCCCC3)n2)cc1	?	?	?	21*	?	35
O=S(=O)(c1ccc(-c2csc(-c3cccnc3)n2)cc1)N1CCCC1	24%	?	1%	-2	-18%	2
NC(N)=NC(=O)Cc1c(Cl)cccc1Cl	-6%	?	?	-1	1.9µM*!	-15
COC(=O)c1c(NC(=O)C2c3ccccc3Oc3ccccc32)sc(C)c1C	2%	19%	5%	1	?	-14
Cc1cccc(N=N/C(=C\O)C(=O)c2ccc(Br)cc2)c1	5.6µM*	71%	7.9µM*	13	27%	55
COc1ccc(NC(=O)CN(C)C(=O)c2oc3c(ccc4ccccc43)c2C)cc1	/	0.19µM*	/	/	0.19µM*	/
COc1ccccc1C(=O)NCCOc1ccc(C(C)(C)C)cc1	/	?	/	1	15µM*	-5
CN(CC(=O)Nc1ccc(Cl)cc1)C(=O)c1ccc(NS(=O)(=O)c2ccc3[nH]c(=O)[nH]c3c2)cc1	10%	-11%	17%	/	?	/
CCCCC1=CC2=CC(=O)C(C)(OC(=O)CC)C(=O)C2=CN1CCOC (configuration not stated)	/	?	/	-4	21%	-7
CC(=O)Nc1ccc(OCC(=O)N(CC(C)C)C2CCS(=O)(=O)C2)cc1 (configuration not stated)	/	-14%	6%[46.1 µM]	5	-37%[5.75 µM]	-7
Cc1cccc(C)c1NC1=NCCCCS1	-4%	11%	-6%	-5	28%	-22
COC(=O)Cn1cccc1C(=O)c1ccccc1	-12%	?	1%	8	7%	-9
O=C(NCc1ccc(F)cc1)N1CCc2ccccc2C1	1%	20%	15%[46.1 µM]	36*	-21%	69
COc1ccccc1OCCCC(=O)Nc1ccc(N2CCOCC2)cc1	/	10%[5.75 µM]	/	13*	-10%[5.75 µM]	10
COc1cc(CN(C(=O)c2ccc(C)cc2)c2ccccn2)cc(OC)c1OC	-6%[46.1 µM]	/	?	/	/	/
CCN(CC)S(=O)(=O)c1ccc(OC)c(NC(=O)c2ccc(N3CCCC3=O)cc2)c1	/	?	/	/	9.3µM*	/
CC(Oc1cccc(Cl)c1)C(=O)Nc1nc(-c2ccccn2)cs1 (configuration not stated)	?	2.6µM*	?	/	2.6µM*	/
COc1ccc(NC(=O)CSc2nc(C)cc(C)c2C(=O)Nc2cccc(C)c2)cc1	-9%[46.1 µM]	/	-25%[46.1 µM]	/	/	/
Cc1nc2cc(NC(=O)c3ccco3)ccc2n1C	/	112%	/	24*	132%	19
Cc1ccc(-c2nc3c(c(=O)c4ccccc4n3C)c(=O)n2-c2ccccc2)cc1	-5%	-4%	2%	5	?	-13
O=C(OCc1ccccc1)[C@@H]1COC(c2ccc(Br)cc2)=N1	/	/	/	38*	/	+
O=C(CSc1nc2cc(Cl)ccc2s1)c1ccco1	2%	39%	24%	20*	10µM*	56
Cc1ccc(-c2cc(-c3ccccc3)nc(N/N=C/c3cccnc3)n2)cc1	-19%[14.3 µM]	/	?	/	/	/
O=c1ccnc(S/C=C/c2ccccc2)[nH]1	12%	14%	12%	35*	6%	23
CCN1CCN(c2nnc(-c3ccc(F)cc3)c3ccccc23)CC1	-25%[46.1 µM]	5%	?	-6	3%	-14
COc1ccc(C)cc1S(=O)(=O)NC(C)C(=O)Nc1ccc2c(c1)OCO2 (configuration not stated)	/	13%	13%[46.1 µM]	-3	?	20
NC(=S)NNc1cccc2cccnc12	-23%	7.4µM*	-9%	19*	?	39*
C/C(=N\OC(=O)c1ccc(Br)cc1)c1ccccn1	5%	-7%	8%	4	9%	13
